Hits are enriched below; roughly 2.7% of the tested compounds scored in any of these assays.
rTrxR1 inhibitor – rat TrxR1 inhibition | AID 588453 | Potency, µM (top dose mostly 114 µM), actives largely listed as inhibitors | recombinant rTrxR1, NADPH fluorescence consumption, selenite substrate | hit rate 1% among 390,000; also: nearly all actives have a fitted effect of over 65% in size
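Rat TrxR1 (90 nM in the dispensed reagent) was pre-reduced with 400 uM NADPH for 5 min at room temperature, then incubated with compound for 15 min. After 400 uM selenite was added, NADPH fluorescence (Ex 340/Em 450 nm) was followed for 8 min.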
GLP1R ag – agonists of human GLP-1 receptor; HEK293 GLP-1R CRE-luciferase, luminescence, 4-6 h; cells express a hypersensitive GLP-1R form; Potency, µM (titrated, usually from 45.6 µM), most hits filed as activators; hit rate 0.007% among 380,000; AID 624172
IDH1 R132H inh – blocks human mutant IDH1 R132H enzyme. Potency, µM (series often up to 76.6 µM), usual class: inhibitors. O75874. IDH1-R132H enzyme, NADPH consumption, diaphorase/resazurin fluorescence. hit rate 0.093% among 390,000. AID 602179; also: nearly all actives have a fitted effect of over 65% in size
Target sequence (O75874 whole entry R132H, stated change not applied): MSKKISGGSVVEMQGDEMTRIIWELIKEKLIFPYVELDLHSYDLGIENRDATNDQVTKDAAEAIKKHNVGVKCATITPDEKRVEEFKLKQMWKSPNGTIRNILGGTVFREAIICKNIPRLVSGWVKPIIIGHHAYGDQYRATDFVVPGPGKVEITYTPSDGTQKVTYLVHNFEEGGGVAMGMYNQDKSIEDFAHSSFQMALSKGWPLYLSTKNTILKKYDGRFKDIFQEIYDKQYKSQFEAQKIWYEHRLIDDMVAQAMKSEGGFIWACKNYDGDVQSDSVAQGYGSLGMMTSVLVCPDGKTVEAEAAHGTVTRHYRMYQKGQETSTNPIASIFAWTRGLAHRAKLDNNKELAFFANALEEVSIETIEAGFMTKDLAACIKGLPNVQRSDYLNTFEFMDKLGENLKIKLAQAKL
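IDH1-R132H (0.5 ug/mL dispensed) in pH 7.5 Tris buffer was preincubated 30 min with compound, then given a substrate mix of 0.016 mM NADPH and 2 mM alpha-KG for 80 min at room temperature; remaining NADPH was read by diaphorase/resazurin fluorescence.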
GLP1R cytotox – cytotoxic in the GLP-1 receptor inverse agonist counter-screen. HEK293 cAMP-luciferase reporter cells, luminescence, 24 h. hit rate 0.13% among 410,000. Potency, µM (titrated, usually from 38.3 µM), actives largely listed as inhibitors;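 also: loss of luciferase light is scored as toxicity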
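Quantitative HTS format, 1536 wells, 200 cells/uL seeded. Compounds: 23 nL, 24 h, 37 °C. Detection: luciferase reagent, luminescence at 12 min RT; decreased signal taken as cytotoxic.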
TrxR1 substrate – rat thioredoxin reductase 1 substrate activity; purified TrxR1 substrate turnover, NADPH consumption readout; hit rate 0.01% among 390,000; Potency, µM (series often up to 114 µM); O89049; also: nearly all actives have a fitted effect of over 50% in size
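Rat TrxR1, dispensed at 90 nM, was prereduced with 400 uM NADPH (final) for 5 min at ~22 deg C, then incubated with compound 15 min before 400 uM selenite. A first-read NADPH fluorescence drop versus no-compound background flagged substrates.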
GLP1R inv ag – GLP-1 receptor (human) inverse agonism | P43220 | HEK293 GLP-1R CRE-luciferase, luminescence, 24 h; GLP-1R form is constitutively active | Potency, µM (top dose mostly 38.3 µM), usual class: inhibitors | hit rate 1.6% among 410,000 | AID 624417; also: nearly all actives have a fitted effect of over 55% in size
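GLP-1R inverse agonism mode: basal reporter luminescence in engineered HEK293 cells measured after one day of compound exposure at 37 deg C, with a 12 min room-temperature detection step.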
Hits are given with their value; - = inactive; ? = inconclusive; . = no result given; [ ] = remark or other dose. Calls follow the shape of the dose curve; as a rule, active = well fitted curve in the direction sought with a large enough effect; inconclusive = small, poorly fitted or top-dose-only effect, or another doubt; inactive = no such curve, though single readings can be large; an effect the other way counts as inactive or inconclusive.

SMILES	rTrxR1 inhibitor	GLP1R ag	IDH1 R132H inh	GLP1R cytotox	TrxR1 substrate	GLP1R inv ag
Cc1ccc(C)c(NC(=S)c2ccc3ccccc3n2)c1	-	-	-	2.8µM	-	5.6µM
COc1ccc(NS(=O)(=O)c2ccc(N3CCCCS3(=O)=O)cc2)cc1Cl	-	.	-	-	-	?
CCN1CCN(CCNC(=O)c2ccc(/C=C3/Sc4ccccc4N(Cc4cccc(Cl)c4)C3=O)cc2)CC1	-	-	-	?	-	?
O=C(NCc1ccccn1)c1cc(Cl)ccc1OCc1ccccc1	-	-	-	-	-	3.5µM
COc1ccccc1N=Nc1c(C)[nH]n(-c2ccccc2)c1=O	-	-	-	-	-	-
CC1CCCN(C(=O)/C(=C/c2ccco2)NC(=O)c2ccccc2)C1 (configuration not stated)	?	-	-	-	-	-
COc1ccc(-c2nc(CS(=O)CC(=O)NCc3ccc(C)cc3)c(C)o2)cc1OC (configuration not stated)	50µM	-	-	-	-	-
CCCN1CCN(CC2=C(C(=O)OCC)C(c3ccc(OC(C)C)cc3)NC(=O)N2)CC1 (configuration not stated)	-	-	-	-	-	-
O=C(NCc1cccs1)c1ccc2c(c1)N(Cc1ccccc1Cl)C(=O)c1ccccc1S2	-	.	-	-	-	?
CCOc1ccc(-c2nnc(SCC(=O)NCc3ccc(Cl)cc3)o2)cc1	50µM	.	-	-	-	-
O=C(Nc1ccc(Cl)cc1Cl)[C@@H]1CC=C[C@@H]2CCN(Cc3ccccc3)C(=O)[C@@H]21	-	.	.	.	-	.
c1cc(N2CCCC2)ccc1C(c1nnnn1C1CCCCC1)N1CCOCC1 (configuration not stated)	7.1µM	-	-	-	-	-
COc1ccc(-c2cc(C(F)(F)F)n3nc(C(=O)O)c(Cl)c3n2)cc1OC	?	.	-	-	?	-
Cc1cccc2cc(C#N)c(NCCCNS(=O)(=O)c3ccc(Cl)cc3)nc12	-	-	-	-	-	10µM
Cc1ccc2c(CC(=O)Nc3ccc(S(=O)(=O)N4CCCC(C)C4)cc3)coc2c1 (configuration not stated)	-	.	-	-	-	10µM
CN(C)c1ccc(/C=C/c2cnnc3ccccc23)cc1	-	.	.	.	-	.
Cc1cc(N2CCOCC2)nc2ccc(NC(=O)CCC(=O)N3CCN(c4cccc(C(F)(F)F)c4)CC3)cc12	-	-	-	-	-	10µM
O=C(Cn1c(=O)n(CCc2ccccc2)c(=O)c2c3c(sc21)CCCC3)Nc1ccc(F)c(F)c1	-	-	-	-	-	-
COc1ccc(-c2cn3c(n2)sc2cc(C(=O)Nc4ccc(C)c(C)c4)ccc23)cc1	-	.	-	-	-[11.4 µM]	-
Cc1ccc(CNC(=O)CS(=O)(=O)Cc2nc(-c3ccccc3C)oc2C)cc1	-	-	-	-	-	-
O=c1cc(N2CCCCC2)c(-c2ccccc2)nn1Cc1ccc(F)cc1	-	-	-	-	-	2µM
CCC(=O)NC(=S)Nc1cccc(Cl)c1N1CCCC1	-	-	-	?	-	5.6µM
NC(=O)CC(NC(=O)c1ccccc1)c1ccc(N2CCCCCCC2)c([N+](=O)[O-])c1 (configuration not stated)	-	-	-	-	-	-
Cc1ccc(S(=O)(=O)NCC23C=CC(O2)C2C(=O)N(c4ccccc4)C(=O)C23)cc1 (configuration not stated)	2.8µM	-	-	-	-	-
CCOC(=O)C(NC(C)=O)(Nc1ccc(S(=O)(=O)Nc2cc(C)on2)cc1)C(F)(F)F (configuration not stated)	-	-	-	-	-	-
SMILES	rTrxR1 inhibitor	GLP1R ag	IDH1 R132H inh	GLP1R cytotox	TrxR1 substrate	GLP1R inv ag
CC(C)(CN1CCNCC1)NS(=O)(=O)c1ccc(Cl)cc1	-	-	-	?	-	2µM
CCOc1ccc(OCC)c(NC(=O)c2csc3c2CCCC3)c1	-	.	-	-	-	?
COc1cccc2c1C(=O)/C(=C\c1ccc(N(C)C)cc1)C2	-	.	.	.	-	.
CCOC(=O)c1c(-c2ccc(-c3ccccc3)cc2)csc1NC(=O)CNCCN(C)C	-	-	-	-	-	10µM
COc1cccc(NC(=O)Nc2nc(SC(C)(C)C)ns2)c1	-	-	-	?	-	5.6µM
O=C(CC1C(=O)N(c2ccccc2)C(=S)N1c1ccccc1)c1ccccc1 (configuration not stated)	-	-	-	-	-	?
COCCN(C(=O)Cc1cccs1)C(C(=O)NCc1ccc(OC)cc1)c1ccc(C)cc1 (configuration not stated)	-	-	-	-	-	?

Screening data (PubChem BioAssay)
